Records with an inconclusive call do not appear. Entries that show only a call come without a potency. Active and inactive are the calls of the source. Unless noted, calls come from the whole dose curve.
Assays:
[1] = Nuclear factor erythroid 2-related factor 2/antioxidant responsive element (Nrf2/ARE) small molecule agonists: qHTS cell viability counter screen in human keratinocytes (AID 1919968; active = well fitted curve in the direction sought with a large enough effect in the repeat runs; an effect the other way counts as inactive or inconclusive; note: nearly all actives have a fitted effect of over 55% in size; note: potency is the fitted concentration of half-maximal effect)
Summary of the method: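 KeratinoSens cells (HaCaT keratinocytes stably carrying an ARE-luciferase reporter) were seeded at 1,500 cells/well and rested 5 h at 37 C/5% CO2. They were then exposed to compounds in DMSO for 23 h. Viability was read by CellTiter-Fluor fluorescence after 1 h.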

[2] = molecular target: KiSS-1 receptor (Homo sapiens) (UniProt Q969F8); experiment: Human kisspeptin (KISS1R) small molecule agonists, calcium flux assay in KISS1R-HEK293 cells (AID 1920064; active = well fitted curve in the direction sought with a large enough effect in the repeat runs; an effect the other way counts as inactive or inconclusive)
Sequence of KiSS-1 receptor (Homo sapiens) (Q969F8 whole entry, looked up): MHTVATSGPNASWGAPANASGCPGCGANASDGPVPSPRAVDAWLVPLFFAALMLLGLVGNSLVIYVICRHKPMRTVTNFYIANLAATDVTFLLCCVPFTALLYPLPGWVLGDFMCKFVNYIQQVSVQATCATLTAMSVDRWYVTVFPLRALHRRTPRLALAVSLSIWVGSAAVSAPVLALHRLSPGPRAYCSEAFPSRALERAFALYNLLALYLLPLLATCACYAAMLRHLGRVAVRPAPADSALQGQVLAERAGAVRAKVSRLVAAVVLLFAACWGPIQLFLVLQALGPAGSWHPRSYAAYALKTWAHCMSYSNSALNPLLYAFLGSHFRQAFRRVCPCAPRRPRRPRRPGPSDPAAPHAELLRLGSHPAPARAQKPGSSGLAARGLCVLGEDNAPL
Summary of the method: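 HEK293 cells stably expressing human KISS1R were plated 18 h at 37 °C, loaded with calcium dye for 1 h at 37 °C, then given compound by pin tool. Fluorescence (Ex/Em 480/540) was read kinetically for 3 min.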

[3] = G protein-coupled receptor (GPCR) small molecule agonists, calcium flux assay: HEK293 wild type cell line counter screen (AID 1920065)
Summary of the method: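 Cells were plated and cultured 18 h at 37 C/5% CO2, then loaded with calcium dye for 1 h at 37 C. Compounds in DMSO were pin-transferred in agonist mode, and fluorescence (Ex/Em 480/540) was read kinetically for 3 min at 1 s intervals.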

[4] = p53 small molecule agonists, cell-based qHTS assay with human liver microsomes (AID 1963577);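 note: p53 response element beta-lactamase reporter cells with liver microsomes plus NADPH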
Summary of the method: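 Metabolically competent format: test substances, human liver microsomes and NADPH (both 0.5 mg/mL final) incubated with p53RE-bla cells 16 h at 37 C. Beta-lactamase reporter signal then quantified by fluorescence.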

[5] = p53 small molecule agonists, cell-based qHTS assay with rat liver microsomes (AID 1963578)
Summary of the method: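 Each plate received p53RE-bla cells, then compound, then rat liver microsomes and NADPH (both 0.5 mg/mL final). Plates were held 16 h at 37 C, and beta-lactamase activity was detected with LiveBLAzer over 2 h.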

[6] = p53 small molecule agonists, cell-based qHTS assay with human liver microsomes: qHTS cell viability counter screen (AID 1963579); note: nearly all actives have a fitted effect of over 45% in size
Summary of the method: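 Tox21 library compounds, delivered from DMSO stocks, were tested on p53RE-bla cells together with 0.5 mg/mL human liver microsomes and 0.5 mg/mL NADPH (final) over 16 h at 37 C; CellTiter-Glo luminescence served as the cytotoxicity measure.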

[7] = p53 small molecule agonists, cell-based qHTS assay: qHTS cell viability counter screen (AID 1963581); note: nearly all actives have a fitted effect of over 45% in size
Summary of the method: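 p53RE-bla HCT-116 cells were exposed to compounds for 16 h at 37 C; after the beta-lactamase FRET read in the same wells, CellTiter-Glo was added and luminescence (intracellular ATP) read after 30 min at room temperature.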

[8] = p53 small molecule agonists, cell-based qHTS assay (AID 1963582; active = well fitted activation curve with a large enough effect in the signal ratio in the repeat runs, not every such curve was filed as active; the % refers to the signal ratio)
Summary of the method: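 p53RE-bla beta-lactamase reporter cells rested 5 h at 37 C/5% CO2, then received compounds in DMSO by pin transfer and were incubated 16 h at 37 C. LiveBLAzer B/G FRET substrate was loaded for 2 h at room temperature before fluorescence reading.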

[9] = molecular target: 5-hydroxytryptamine receptor 2A (Homo sapiens) (UniProt P28223); experiment: 5-hydroxytryptamine receptor 2A (HTR2A) small molecule antagonists, cell-based qHTS assay (AID 1963586); note: nearly all actives have a fitted effect of over 45% in size; note: potency is the fitted concentration of half-maximal effect
Sequence of 5-hydroxytryptamine receptor 2A (Homo sapiens) (P28223 whole entry, looked up): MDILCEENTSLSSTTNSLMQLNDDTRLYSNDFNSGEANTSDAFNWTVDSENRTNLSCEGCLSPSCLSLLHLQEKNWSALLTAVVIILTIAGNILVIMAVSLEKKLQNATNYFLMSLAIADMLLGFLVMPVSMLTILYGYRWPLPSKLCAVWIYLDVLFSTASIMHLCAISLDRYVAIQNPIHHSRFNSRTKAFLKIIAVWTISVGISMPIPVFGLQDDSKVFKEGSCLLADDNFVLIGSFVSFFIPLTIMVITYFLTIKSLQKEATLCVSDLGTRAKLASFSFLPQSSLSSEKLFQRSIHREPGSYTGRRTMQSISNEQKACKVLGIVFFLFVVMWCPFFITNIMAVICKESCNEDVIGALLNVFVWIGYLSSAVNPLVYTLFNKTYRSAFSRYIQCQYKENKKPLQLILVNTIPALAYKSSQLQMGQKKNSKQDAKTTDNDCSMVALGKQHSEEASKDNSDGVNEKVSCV
Summary of the method: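 Antagonist-mode intracellular calcium assay: DOI (4 nM) added after 5 min compound pre-incubation at room temperature to dye-loaded HTR2A-CHO cells. Fluorescence followed for 3 min, sampled every second.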

[10] = molecular target: 5-hydroxytryptamine receptor 2A (Homo sapiens) (UniProt P28223); experiment: 5-hydroxytryptamine receptor 2A (HTR2A) small molecule agonists, cell-based qHTS assay (AID 1963587); note: nearly all actives have a fitted effect of over 30% in size
Summary of the method: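 CHO cells stably expressing human HTR2A, plated 18 h, loaded with calcium dye 1 h at 37 C. Agonist mode: compounds added and intracellular calcium fluorescence recorded kinetically for 2 min at 1 sec intervals.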

[11] = molecular target: Muscarinic acetylcholine receptor M1 (Homo sapiens) (UniProt P11229); experiment: Cholinergic receptor muscarinic 1 (CHRM1) small molecule antagonists, cell-based qHTS assay (AID 1963588); note: nearly all actives have a fitted effect of over 40% in size; note: potency is the fitted concentration of half-maximal effect
Sequence of Muscarinic acetylcholine receptor M1 (Homo sapiens) (P11229 whole entry, looked up): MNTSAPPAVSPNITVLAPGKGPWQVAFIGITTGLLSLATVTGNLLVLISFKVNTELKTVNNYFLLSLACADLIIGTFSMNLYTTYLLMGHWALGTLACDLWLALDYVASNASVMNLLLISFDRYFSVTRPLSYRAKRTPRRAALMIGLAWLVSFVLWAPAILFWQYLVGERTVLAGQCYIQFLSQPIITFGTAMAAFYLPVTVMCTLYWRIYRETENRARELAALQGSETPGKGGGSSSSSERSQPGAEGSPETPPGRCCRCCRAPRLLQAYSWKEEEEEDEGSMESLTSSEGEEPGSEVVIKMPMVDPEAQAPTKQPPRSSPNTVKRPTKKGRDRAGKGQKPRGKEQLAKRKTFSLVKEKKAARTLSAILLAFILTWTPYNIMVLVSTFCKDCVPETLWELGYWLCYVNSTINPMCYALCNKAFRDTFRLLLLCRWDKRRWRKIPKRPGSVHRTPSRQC
Summary of the method: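 CHRM1-CHO calcium-flux assay, antagonist mode. Cells were seeded 18 h, dye-loaded 1 h at 37 C and given compound for 5 min at RT, then acetylcholine was added at 50nM. FDSS fluorescence was read 3 min; 15 concentrations, three runs.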

[12] = molecular target: Muscarinic acetylcholine receptor M1 (Homo sapiens) (UniProt P11229); experiment: Cholinergic receptor muscarinic 1 (CHRM1) small molecule agonists, cell-based qHTS assay (AID 1963589); note: nearly all actives have a fitted effect of over 35% in size; note: potency is the fitted concentration of half-maximal effect
Summary of the method: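 CHO cells stably expressing human CHRM1, seeded 18 h at 37 C/5% CO2, dye-loaded 1 h at 37 C, then given compound in agonist mode; intracellular calcium fluorescence read kinetically at 1 s intervals. Fifteen concentrations, three independent runs.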

[13] = cAMP Responsive Elements (CRE) small molecule agonists, cell-based qHTS assay (AID 1963590)
Summary of the method: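 CRE-bla HEK 293T cells in DMEM with 10% dialyzed FBS, NEAA, pyruvate and 25 mM HEPES were plated 18 h at 37 C/5% CO2, then exposed to compounds in DMSO for 3 h before LiveBLAzer B/G FRET substrate addition.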

[14] = cAMP Responsive Elements (CRE) small molecule antagonists, cell-based qHTS assay (AID 1963591; active = well fitted inhibition curve with a large enough effect in the signal ratio in the repeat runs, not every such curve was filed as active; the % refers to the signal ratio)
Summary of the method: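 CRE-bla HEK293T cells were plated 18 h at 37 °C/5% CO2, pinned with compound in DMSO, then stimulated with NKH477 at 0.25 uM final for 3 h. LiveBLAzer B/G FRET substrate was added and plates incubated 2 h at room temperature.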

[15] = molecular target: Beta-2 adrenergic receptor (Homo sapiens) (UniProt P07550); experiment: Adrenergic beta2 receptor (ADRB2) small molecule antagonists, cell-based qHTS assay (AID 1963592); note: series mostly up to about 92 µM; nearly all actives have a fitted effect of over 50% in size
Sequence of Beta-2 adrenergic receptor (Homo sapiens) (P07550 whole entry, looked up): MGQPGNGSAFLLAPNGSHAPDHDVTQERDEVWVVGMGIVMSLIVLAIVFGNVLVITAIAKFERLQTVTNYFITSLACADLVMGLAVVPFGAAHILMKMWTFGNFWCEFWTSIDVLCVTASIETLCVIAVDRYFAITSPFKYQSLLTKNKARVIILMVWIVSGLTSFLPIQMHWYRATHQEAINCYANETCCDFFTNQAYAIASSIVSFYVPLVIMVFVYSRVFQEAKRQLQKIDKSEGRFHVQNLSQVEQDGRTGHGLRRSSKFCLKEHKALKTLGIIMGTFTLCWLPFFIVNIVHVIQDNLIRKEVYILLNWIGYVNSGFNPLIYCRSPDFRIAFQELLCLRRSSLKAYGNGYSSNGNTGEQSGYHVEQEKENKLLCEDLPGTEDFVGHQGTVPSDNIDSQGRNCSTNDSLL
Summary of the method: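 Cells (CHO, stable ADRB2 overexpression) incubated 18-20hr at 37C; compounds added from DMSO; agonist mix (1nM isoproterenol, 100uM IBMX, 25uM Ro-20-1724) added; 0.5hr RT; d2-cAMP and anti-cAMP-cryptate added; 1hr RT; 665/615 nm read.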

[16] = molecular target: D(2) dopamine receptor (Homo sapiens) (UniProt P14416); experiment: Dopamine D2 receptor (DRD2) small molecule agonists, cell-based qHTS assay (AID 1963594); note: nearly all actives have a fitted effect of over 35% in size
Sequence of D(2) dopamine receptor (Homo sapiens) (P14416 whole entry, looked up): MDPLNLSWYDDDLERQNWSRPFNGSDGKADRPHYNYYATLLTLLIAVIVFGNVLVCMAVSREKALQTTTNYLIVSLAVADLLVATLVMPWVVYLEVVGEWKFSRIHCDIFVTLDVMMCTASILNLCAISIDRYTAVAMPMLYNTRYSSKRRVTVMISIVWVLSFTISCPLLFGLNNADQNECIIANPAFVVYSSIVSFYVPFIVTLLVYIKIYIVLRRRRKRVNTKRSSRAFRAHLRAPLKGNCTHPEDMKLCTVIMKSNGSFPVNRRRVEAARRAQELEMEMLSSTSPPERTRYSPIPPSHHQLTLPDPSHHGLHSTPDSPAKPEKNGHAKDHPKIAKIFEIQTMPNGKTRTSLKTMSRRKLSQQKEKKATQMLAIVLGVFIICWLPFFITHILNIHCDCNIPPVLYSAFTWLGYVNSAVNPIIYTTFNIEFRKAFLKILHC
Summary of the method: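 HEK293 cells stably expressing human DRD2, pre-treated with PDE inhibitor Ro20-1724 (0.1 mM final) and compound 10 min at room temperature, then stimulated with NKH477 (200nM […]) for 30 min. cAMP read by HTRF (665/620 nm).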

[17] = molecular target: D(2) dopamine receptor (Homo sapiens) (UniProt P14416); experiment: Dopamine D2 receptor (DRD2) small molecule antagonists, cell-based qHTS assay (AID 1963595; active = well fitted inhibition curve with a large enough effect in the signal ratio in the repeat runs, with a control signal flat; the % refers to the signal ratio; note: potency is the fitted concentration of half-maximal effect)
Summary of the method: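 Human DRD2 antagonist qHTS measuring cAMP by HTRF. The cells are exposed to compound for 10 min, then to NKH477 (200 nM) and quinpirole (12 nM) for 30 min at RT, with Ro20-1724 (0.1 mM) present throughout.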

[18] = p53 small molecule agonists, cell-based qHTS assay with rat liver microsomes: qHTS cell viability counter screen (AID 1963580); note: nearly all actives have a fitted effect of over 45% in size
Summary of the method: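 Viability is assessed in parallel with the p53 reporter read: HCT-116 p53RE-bla cells receive compounds plus rat microsomes and NADPH (0.5 mg/mL final apiece), incubate 16 h at 37 C, and then CellTiter-Glo luminescence is recorded.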

[19] = molecular target: Beta-2 adrenergic receptor (Homo sapiens) (UniProt P07550); experiment: Adrenergic beta2 receptor (ADRB2) small molecule agonists, cell-based qHTS assay (AID 1963593);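 note: CHO cells stably overexpressing human ADRB2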
Summary of the method: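 CHO cells stably over-expressing ADRB2 were plated overnight at 37C, then dosed with compounds plus a stimulation mix containing 100uM IBMX and 25uM Ro-20-1724 for 0.5hr at room temperature. cAMP was measured by HTRF competition, 1hr.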

Row | Compound | Potency [1] | outcome [2] | outcome [3] | Potency [4] | Potency [5] | Potency [6] | Potency [7] | Potency [8] | Potency [9] | Potency [10] | Potency [11] | Potency [12] | Potency [13] | Potency [14] | Potency [15] | Potency [16] | Potency [17] | Potency [18] | Potency [19]
1 | C1=CCCC1 | inactive | inactive | inactive | inactive | inactive | inactive | inactive | inactive | inactive | inactive | inactive | inactive | inactive | inactive | inactive | inactive | inactive | – | –
2 | C=CCON/C(CCC)=C1\C(=O)CC(C)(C)C(C(=O)OC)=C1O | inactive | inactive | inactive | inactive | inactive | inactive | inactive | inactive | – | inactive | inactive | 4840 nM (active) | inactive | inactive | inactive | inactive | – | inactive | –
3 | CC(CO)(CO)C(=O)O | inactive | inactive | inactive | inactive | inactive | inactive | – | – | inactive | inactive | inactive | – | inactive | inactive | inactive | inactive | inactive | inactive | –
4 | CCCCCCCCCCCSCC(=O)O | inactive | inactive | inactive | inactive | inactive | inactive | inactive | – | – | inactive | inactive | inactive | – | – | inactive | – | inactive | inactive | inactive
5 | O=C(/C=C/c1ccc(O)c(O)c1)O[C@@H]1C[C@](O)(C(=O)O)C[C@@H](O)[C@H]1O | inactive | inactive | inactive | inactive | inactive | inactive | inactive | inactive | – | inactive | – | inactive | inactive | inactive | – | inactive | – | inactive | –
6 | C/C=C/C=C/COC(=O)C(C)C | inactive | inactive | inactive | inactive | inactive | inactive | – | – | inactive | inactive | – | inactive | – | – | inactive | inactive | inactive | inactive | –
7 | CCC=O | inactive | inactive | inactive | inactive | inactive | inactive | inactive | inactive | – | inactive | inactive | inactive | inactive | inactive | inactive | inactive | inactive | inactive | –
8 | CC(=O)Nc1ccccc1C | inactive | inactive | inactive | inactive | inactive | inactive | – | – | inactive | inactive | inactive | inactive | inactive | inactive | inactive | inactive | inactive | inactive | inactive
9 | ONc1ccccc1 | inactive | inactive | inactive | inactive | inactive | inactive | inactive | – | – | – | inactive | inactive | inactive | inactive | inactive | inactive | inactive | inactive | –
10 | Clc1nnc(Cl)c2ccccc12 | inactive | inactive | inactive | inactive | inactive | inactive | inactive | – | inactive | – | inactive | inactive | – | inactive | inactive | inactive | inactive | inactive | –
11 | CCC(C(=O)OCCN(CC)CC)c1ccccc1 (stereo not drawn) | inactive | inactive | inactive | inactive | inactive | inactive | inactive | inactive | inactive | – | – | inactive | inactive | inactive | inactive | inactive | inactive | inactive | inactive
12 | CC(CC(C#N)(c1ccccc1)C(C)C)N(C)C (stereo not drawn) | inactive | inactive | inactive | inactive | inactive | inactive | inactive | inactive | inactive | inactive | – | – | inactive | inactive | inactive | inactive | inactive | – | inactive
13 | CN1CCN(C2Cc3ccccc3Sc3ccc(Cl)cc32)CC1 (stereo not drawn) | 29800 nM (active) | inactive | inactive | inactive | inactive | inactive | inactive | – | 41 nM (active) | – | 65 nM (active) | inactive | – | inactive | inactive | inactive | 133 nM (active) | inactive | –
14 | CN=C(NC#N)Nc1ccc(C2=NNC(=O)CC2C)cc1 (stereo not drawn) | inactive | inactive | inactive | inactive | inactive | inactive | inactive | – | inactive | – | inactive | inactive | inactive | inactive | inactive | – | – | inactive | –
15 | CNS(=O)(=O)CCc1ccc2[nH]cc(C3CCN(C)CC3)c2c1 | inactive | inactive | inactive | inactive | inactive | inactive | inactive | inactive | – | – | inactive | inactive | – | inactive | – | inactive | inactive | inactive | –
16 | CCN(CC)C(C)CN1c2ccccc2Sc2ccccc21 (stereo not drawn) | inactive | inactive | inactive | inactive | inactive | inactive | – | inactive | – | inactive | – | inactive | inactive | inactive | inactive | – | inactive | inactive | –

From PubChem BioAssay (Tox21)
